# PubChem BioAssay (Tox21)
# “And” between values parts separate entries of the source, which are not always exact repeats. Equal values may be shown once. Inconclusive results are not listed. Entries that show only a call come without a potency. Some compounds were tested as several samples or in several runs, with calls that do not always agree. The source made the active and inactive calls. Unless noted, calls follow the shape of the dose curve; as a rule, active = well fitted curve in the direction sought with a large enough effect in the repeat runs; inconclusive = weak or mixed curves; inactive = no such curve, though single readings can be large; an effect the other way counts as inactive or inconclusive.
# Legend:
# [1] = qHTS assay to identify small molecule antagonists of the thyroid receptor (TR) signaling pathway (AID 743065); also: series mostly up to about 70 µM; nearly all actives have a fitted effect of over 55% in size
# Outline: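 GH3.TRE-Luc rat pituitary cells carrying two TR response elements driving luciferase were plated for 4 h, given compound plus 1 nM T3 (final), and incubated 23.5 h at 37 C. ONE-Glo luminescence measured reporter inhibition; CellTiter-Fluor fluorescence tracked cytotoxicity.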
# [2] = test system: thyroid hormone receptor (rat, GH3 cells); assay: qHTS assay to identify small molecule agonists of the thyroid receptor (TR) signaling pathway (AID 743066; calls by dose curve)
# [3] = qHTS assay to identify small molecule antagonists of the estrogen receptor alpha (ER-alpha) signaling pathway - cell viability counter screen (AID 743074; calls by dose curve; also: nearly all actives have a fitted effect of over 45% in size; also: potency is read from the fitted curve at half-maximal effect)
# Aromatase (Homo sapiens) = Aromatase (Homo sapiens) (UniProt P11511); assay: qHTS assay to identify aromatase inhibitors (AID 743083); also: nearly all actives have a fitted effect of over 55% in size; also: potency is read from the fitted curve at half-maximal effect
# [4] = qHTS assay to identify aromatase inhibitors - cell viability counter screen (AID 743084);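 also: cells stimulated with testosterone during compound exposure; nearly all actives have a fitted effect of over 55% in size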; also: potency is read from the fitted curve at half-maximal effect
# [5] = target: Aryl hydrocarbon receptor (Homo sapiens) (UniProt P35869); assay: qHTS assay to identify small molecule that activate the aryl hydrocarbon receptor (AhR) signaling pathway (AID 743085); also: nearly all actives have a fitted effect of over 15% in size; also: potency is read from the fitted curve at half-maximal effect;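 as to activation: HG2L7.5c1 human HepG2 liver cells with stably integrated DRE-driven firefly reporter; series mostly up to about 70 µM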
# Outline: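 Measured in HG2L7.5c1 cells: CellTiter-Fluor signal (30 min incubation, 37C) for viability, then luciferase luminescence (30 min, room temperature). Compound contact time was 24 h at 37C, following a 5 h pre-incubation.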
# [6] = qHTS assay to identify small molecule that activate the aryl hydrocarbon receptor (AhR) signaling pathway - cell viability counter screen (AID 743086);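 also: HepG2 liver cells carrying the AhR DRE luciferase reporter; series mostly up to about 70 µM; nearly all actives have a fitted effect of over 45% in size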
# Outline: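 HepG2-AhR-luc (HG2L7.5c1) cells, 4000/well, were preincubated 5 h at 37C, exposed to compound in qHTS format for 24 hr at 37C, then given CellTiter-Fluor for 30 min; viability was read as fluorescence in the reporter wells.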
# [7] = target: Peroxisome proliferator-activated receptor gamma (Homo sapiens) (UniProt P37231); assay: qHTS assay to identify small molecule antagonists of the peroxisome proliferator-activated receptor gamma (PPARg) signaling pathway (AID 743191; calls by dose curve; also: series mostly up to about 63 µM; nearly all actives have a fitted effect of over 30% in size)
# Outline: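 GeneBLAzer PPARg UAS-bla HEK293H cells carrying a UAS-driven beta-lactamase reporter were plated at 3000 cells/well, preincubated 5 h at 37C, then given compound for 17 h at 37C; LiveBLAzer B/G FRET substrate was read after 1 h at room temperature.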
# [8] = qHTS assay to identify small molecule antagonists of the peroxisome proliferator-activated receptor gamma (PPARg) signaling pathway - cell viability counter screen (AID 743194); also: nearly all actives have a fitted effect of over 55% in size
# Outline: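 PPARg-UAS-bla HEK293H cells were plated, rested 5 h at 37 C, then treated with compounds plus rosiglitazone (50 nM final) for 17 h at 37 C; viability was then read by CellTiter-Glo luminescence after 30 min at room temperature.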
# [9] = qHTS assay for small molecule agonists of the antioxidant response element (ARE) signaling pathway (AID 743202; active = well fitted activation curve with a large enough effect in the signal ratio in the repeat runs, not every such curve was filed as active; the % refers to the signal ratio; also: potency is read from the fitted curve at half-maximal effect)
# Outline: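 Steps: seed ARE-bla HepG2 cells (2,000/well); incubate 5 h at 37 C; add compounds by pin tool; incubate 16 h at 37 C; add FRET substrate; read fluorescence after 2 h at RT.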
# [10] = qHTS assay for small molecule agonists of the antioxidant response element (ARE) signaling pathway - cell viability counter screen (AID 743203; calls by dose curve; also: nearly all actives have a fitted effect of over 55% in size; also: potency is read from the fitted curve at half-maximal effect)
# Outline: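 Measured in the same wells as the beta-lactamase ARE reporter, this read-out is CellTiter-Glo luminescence from HepG2 ARE-bla cells given compounds for 16 hrs.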
# [11] = qHTS assay for small molecule activators of the heat shock response signaling pathway (AID 743210; active = well fitted activation curve with a large enough effect in the signal ratio in the repeat runs, with a control signal flat, not every such curve was filed as active; the % refers to the signal ratio;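 also: HeLa cells with beta-lactamase reporter driven by heat shock elements; series mostly up to about 63 µM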)
# Outline: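 Activation of heat shock element-controlled beta-lactamase expression is measured in HeLa cells by LiveBLAzer FRET fluorescence, with compound exposure lasting 5 h at 37 C and substrate loading 2.5 h at room temperature.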
# [12] = target: Estrogen receptor (Homo sapiens) (UniProt P03372); assay: qHTS assay to identify small molecule agonists of the estrogen receptor alpha (ER-alpha) signaling pathway (AID 743075; calls by dose curve)
# [13] = target: Estrogen receptor (Homo sapiens) (UniProt P03372); assay: qHTS assay to identify small molecule agonists of the estrogen receptor alpha (ER-alpha) signaling pathway using the BG1 cell line (AID 743079); also: nearly all actives have a fitted effect of over 20% in size; also: potency is read from the fitted curve at half-maximal effect
# [14] = qHTS assay to identify small molecule antagonists of the estrogen receptor alpha (ER-alpha) signaling pathway using the BG1 cell line (AID 743080; calls by dose curve;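 also: BG1 cells stimulated with 17beta-estradiol alongside compound; series mostly up to about 70 µM; nearly all actives have a fitted effect of over 25% in size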)
# Outline: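 Readout is ONE-Glo luminescence, taken 30 min at room temperature after reagent addition, preceded by a CellTiter-Fluor viability read; BG1-Luc-4E2 cells had received compound and 17beta-estradiol for 21.5 h at 37 C.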
# [15] = qHTS assay for small molecule activators of the heat shock response signaling pathway - cell viability counter screen (AID 743209); also: nearly all actives have a fitted effect of over 50% in size
# Outline: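 Same-well multiplex: after 2.5 h room-temperature incubation with LiveBLAzer B/G substrate and fluorescence reading, CellTiter-Glo reagent was added to HSE-bla HeLa cells that had received compound for 5 h at 37 C; luminescence read after 30 min.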
# [16] = target: Estrogen receptor (Homo sapiens) (UniProt P03372); assay: qHTS assay to identify small molecule antagonists of the estrogen receptor alpha (ER-alpha) signaling pathway (AID 743069; active = well fitted curve in the direction sought with a large enough effect in the signal ratio in the repeat runs, not every such curve was filed as active; the % refers to the signal ratio)
# Outline: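 Screening used a UAS-driven beta-lactamase reporter integrated into HEK293 cells expressing ER-alpha, stimulated with 17beta-estradiol alongside test compounds over 18 hr at 37C; signal came from LiveBLAzer B/G FRET fluorescence.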
# [17] = qHTS assay to identify small molecule antagonists of the estrogen receptor alpha (ER-alpha) signaling pathway using the BG1 cell line - cell viability counter screen (AID 743081);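 also: compound given together with 17beta-estradiol as the ER stimulus; series mostly up to about 70 µM; nearly all actives have a fitted effect of over 45% in size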
# [18] = target: Peroxisome proliferator-activated receptor gamma (Homo sapiens) (UniProt P37231); assay: qHTS assay to identify small molecule agonists of the peroxisome proliferator-activated receptor gamma (PPARg) signaling pathway (AID 743094; active = well fitted activation curve with a large enough effect in the signal ratio in the repeat runs, not every such curve was filed as active; the % refers to the signal ratio)
# Outline: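 Cell-based bla reporter, HEK293H background, PPARg-driven UAS. Pre-incubation 5 h, 37C, 5% CO2. Compound 17 h, 37C. Substrate 1 h RT; fluorescence.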
# [19] = qHTS assay to identify small molecule antagonists of the thyroid receptor (TR) signaling pathway - cell viability counter screen (AID 743064); also: nearly all actives have a fitted effect of over 50% in size; also: potency is read from the fitted curve at half-maximal effect
# Outline: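 Counter screen for cytotoxicity: compound plus T3 (1 nM final) on GH3.TRE-Luc cells, 23.5 h at 37 °C, then fluorescence viability readout with CellTiter-Fluor.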
# Sequence of Estrogen receptor (Homo sapiens) (P03372 whole entry, looked up): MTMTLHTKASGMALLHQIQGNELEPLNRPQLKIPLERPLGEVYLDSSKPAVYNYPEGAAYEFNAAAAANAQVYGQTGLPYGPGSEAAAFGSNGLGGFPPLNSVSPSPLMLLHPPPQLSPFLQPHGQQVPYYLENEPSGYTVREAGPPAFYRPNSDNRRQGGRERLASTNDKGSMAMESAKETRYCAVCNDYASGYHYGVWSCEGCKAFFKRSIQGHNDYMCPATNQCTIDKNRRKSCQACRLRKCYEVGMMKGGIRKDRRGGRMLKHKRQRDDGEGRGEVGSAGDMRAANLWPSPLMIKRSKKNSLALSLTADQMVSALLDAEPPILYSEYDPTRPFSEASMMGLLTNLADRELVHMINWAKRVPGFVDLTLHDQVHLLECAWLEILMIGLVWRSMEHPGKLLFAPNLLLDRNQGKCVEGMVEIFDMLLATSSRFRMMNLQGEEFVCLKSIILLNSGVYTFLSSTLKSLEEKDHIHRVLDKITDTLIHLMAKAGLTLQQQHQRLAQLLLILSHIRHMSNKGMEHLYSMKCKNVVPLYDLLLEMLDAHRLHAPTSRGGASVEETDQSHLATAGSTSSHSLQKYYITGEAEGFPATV
# Sequence of Peroxisome proliferator-activated receptor gamma (Homo sapiens) (P37231 whole entry, looked up): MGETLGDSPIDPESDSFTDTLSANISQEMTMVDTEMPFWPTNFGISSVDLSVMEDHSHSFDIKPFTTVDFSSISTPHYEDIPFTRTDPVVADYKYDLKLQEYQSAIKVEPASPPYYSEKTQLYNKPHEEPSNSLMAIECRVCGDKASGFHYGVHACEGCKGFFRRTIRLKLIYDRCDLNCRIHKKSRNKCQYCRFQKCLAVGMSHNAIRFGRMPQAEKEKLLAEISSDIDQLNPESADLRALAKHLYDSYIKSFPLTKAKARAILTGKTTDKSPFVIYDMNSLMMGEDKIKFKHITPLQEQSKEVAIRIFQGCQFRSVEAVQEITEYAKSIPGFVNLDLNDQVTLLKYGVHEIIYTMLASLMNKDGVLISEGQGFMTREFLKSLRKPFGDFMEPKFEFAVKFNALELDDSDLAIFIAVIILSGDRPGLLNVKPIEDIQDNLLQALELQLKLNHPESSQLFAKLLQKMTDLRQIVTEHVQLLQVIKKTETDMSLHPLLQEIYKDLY
# Sequence of Aromatase (Homo sapiens) (P11511 whole entry, looked up): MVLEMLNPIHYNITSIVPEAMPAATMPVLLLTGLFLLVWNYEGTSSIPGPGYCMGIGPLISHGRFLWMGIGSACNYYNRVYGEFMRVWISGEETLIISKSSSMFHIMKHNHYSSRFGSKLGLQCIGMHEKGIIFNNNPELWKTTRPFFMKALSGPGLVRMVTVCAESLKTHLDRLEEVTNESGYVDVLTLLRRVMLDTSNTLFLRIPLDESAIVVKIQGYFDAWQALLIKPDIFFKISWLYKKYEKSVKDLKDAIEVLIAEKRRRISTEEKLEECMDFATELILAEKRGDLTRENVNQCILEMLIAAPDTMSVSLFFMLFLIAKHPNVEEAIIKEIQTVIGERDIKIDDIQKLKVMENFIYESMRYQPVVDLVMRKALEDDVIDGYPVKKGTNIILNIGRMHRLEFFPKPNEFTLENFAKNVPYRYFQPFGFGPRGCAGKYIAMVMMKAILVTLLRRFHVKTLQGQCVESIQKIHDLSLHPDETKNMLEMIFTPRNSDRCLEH
# Sequence of Aryl hydrocarbon receptor (Homo sapiens) (P35869 whole entry, looked up): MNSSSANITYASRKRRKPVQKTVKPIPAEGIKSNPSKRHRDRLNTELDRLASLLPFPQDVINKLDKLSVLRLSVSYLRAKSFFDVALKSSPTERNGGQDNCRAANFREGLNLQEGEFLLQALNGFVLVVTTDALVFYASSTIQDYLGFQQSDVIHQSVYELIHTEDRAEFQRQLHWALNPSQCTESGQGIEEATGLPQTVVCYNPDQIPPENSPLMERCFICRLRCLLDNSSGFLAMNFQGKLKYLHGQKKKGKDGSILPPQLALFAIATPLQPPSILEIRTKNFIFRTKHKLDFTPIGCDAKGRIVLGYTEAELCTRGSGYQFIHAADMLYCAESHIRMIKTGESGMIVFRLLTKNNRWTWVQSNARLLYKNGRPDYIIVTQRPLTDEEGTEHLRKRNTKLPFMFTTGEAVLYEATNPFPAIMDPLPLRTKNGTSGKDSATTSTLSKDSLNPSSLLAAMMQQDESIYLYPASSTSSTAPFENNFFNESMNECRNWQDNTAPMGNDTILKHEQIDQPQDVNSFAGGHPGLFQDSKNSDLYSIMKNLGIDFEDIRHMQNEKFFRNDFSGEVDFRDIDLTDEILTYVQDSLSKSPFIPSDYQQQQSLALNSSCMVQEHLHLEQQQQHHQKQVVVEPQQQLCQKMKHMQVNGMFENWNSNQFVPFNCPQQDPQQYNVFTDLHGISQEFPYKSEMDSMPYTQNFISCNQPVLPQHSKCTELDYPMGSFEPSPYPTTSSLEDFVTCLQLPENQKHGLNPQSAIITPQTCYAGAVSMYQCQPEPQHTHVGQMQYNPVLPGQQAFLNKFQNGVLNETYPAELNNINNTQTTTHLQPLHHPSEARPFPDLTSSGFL
SMILES,Potency [1],Potency [2],Potency [3],Potency (Aromatase (Homo sapiens)),Potency [4],Potency [5],Potency [6],Potency [7],Potency [8],Potency [9],Potency [10],Potency [11],Potency [12],Potency [13],Potency [14],Potency [15],Potency [16],Potency [17],Potency [18],Potency [19]
COC(c1ccccc1)(c1ccccc1)[C@H](Oc1nc(C)cc(C)n1)C(=O)O,inactive,inactive,inactive,inactive,inactive,inactive,inactive,inactive,inactive,inactive,inactive,inactive,–,–,–,–,–,–,–,–
O=C1OC2(c3ccc(O)cc3Oc3cc(O)ccc32)c2ccccc21,–,inactive,inactive,inactive,–,inactive,–,–,inactive,–,inactive,–,inactive,inactive and 23.7 µM (active),inactive,inactive,–,–,–,–
O=C(O)c1cc(Cl)cc(Cl)c1,–,inactive,inactive,inactive,inactive,inactive,inactive,–,inactive,inactive,inactive,inactive,inactive,inactive,inactive,inactive,inactive,inactive,–,–
CC[C@@H](N)CO,inactive,inactive,inactive,inactive,inactive,inactive,inactive,–,inactive,inactive,inactive,inactive,inactive,inactive,inactive,–,inactive,inactive,inactive,–
C/C=C/c1ccc(OCC)c(O)c1,inactive,inactive,inactive,inactive,inactive,–,inactive,inactive,–,inactive,inactive,inactive,–,–,–,inactive,–,inactive,inactive,–
CC(=O)O[C@]1(C(C)=O)CC[C@H]2[C@@H]3C[C@H](C)C4=CC(=O)CC[C@]4(C)[C@H]3CC[C@@]21C,–,–,inactive,inactive,inactive,inactive,inactive,inactive,inactive,–,inactive,–,inactive,inactive,–,inactive,–,inactive,–,inactive
Nc1ccc2cc3ccccc3cc2c1,–,inactive,–,inactive,–,62.2 µM (active) and 8.63 µM (active),–,–,–,–,inactive,–,–,9.86 µM (active) and 24.3 µM (active),–,inactive,–,inactive,–,–
C#CC(C)(CC)OC(=O)c1ccccc1C(=O)O (centres undefined),–,–,–,–,–,–,–,inactive,inactive,inactive,inactive,inactive,–,–,–,inactive,–,–,–,–
c1ccc2c(c1)-c1cccc3c1c-2cc1ccccc13,–,–,inactive,inactive,inactive,8.43 µM (active) and 6.86 µM (active),inactive,–,inactive,1.34 µM (active),inactive,–,–,inactive,inactive,inactive,–,inactive,–,–
NC12CC3CC(CC(C3)C1)C2,–,inactive,inactive,inactive,inactive,inactive,inactive,inactive,inactive,–,inactive,–,–,–,–,inactive,–,inactive,–,–
CC(C)CCOCc1ccccc1,–,–,inactive,inactive,inactive,inactive,inactive,inactive,–,–,inactive,inactive,inactive,inactive,inactive,inactive,inactive,inactive,inactive,inactive
Nc1cc(S(=O)(=O)O)cc2cc(S(=O)(=O)O)cc(O)c12,–,–,inactive,inactive,inactive,inactive,inactive,inactive,inactive,–,inactive,–,–,–,–,inactive,–,inactive,–,inactive
C[N+]1([O-])CCOCC1,inactive,inactive,inactive,inactive,inactive,inactive,inactive,inactive,–,inactive,inactive,inactive,–,–,–,inactive,–,inactive,inactive,–
CCN(CC)C(=S)SSC(=S)N(CC)CC,–,–,inactive and 39.8 µM (active),168 nM (active) and 68.6 nM (active) and 55.8 nM (active),86.3 nM (active) and 44.3 nM (active),inactive,–,–,inactive,77 nM (active) and inactive,27.9 µM (active) and inactive,–,inactive,–,–,inactive,–,inactive,–,34.2 µM (active)
NC(N)=NC(=O)Cc1c(Cl)cccc1Cl,–,inactive,inactive,inactive,inactive,inactive,inactive,inactive,–,–,inactive,–,–,–,–,inactive,–,–,inactive,–
